Results filed as inconclusive are left out. Activity calls are given as the source filed them. Unless noted, the call rests on the fitted dose curve; in most records, active means well fitted curve in the direction sought with a large enough effect in the repeat runs; inconclusive means weak or mixed curves; inactive means no such curve, though single readings can be large; an effect the other way counts as inactive or inconclusive.
Columns and labels:
[1] = qHTS assay to identify aromatase inhibitors - cell viability counter screen (AID 743084);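 further: cells stimulated with testosterone during compound exposure; nearly all actives have a fitted effect of over 55% in size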
[2] = molecular target: Aryl hydrocarbon receptor (Homo sapiens) (UniProt P35869); test: qHTS assay to identify small molecule that activate the aryl hydrocarbon receptor (AhR) signaling pathway (AID 743085);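 further: HG2L7.5c1 human HepG2 liver cells with stably integrated DRE-driven firefly reporter; series mostly up to about 70 µM; nearly all actives have a fitted effect of over 15% in size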
Chain of Aryl hydrocarbon receptor (Homo sapiens) (P35869 whole entry, looked up): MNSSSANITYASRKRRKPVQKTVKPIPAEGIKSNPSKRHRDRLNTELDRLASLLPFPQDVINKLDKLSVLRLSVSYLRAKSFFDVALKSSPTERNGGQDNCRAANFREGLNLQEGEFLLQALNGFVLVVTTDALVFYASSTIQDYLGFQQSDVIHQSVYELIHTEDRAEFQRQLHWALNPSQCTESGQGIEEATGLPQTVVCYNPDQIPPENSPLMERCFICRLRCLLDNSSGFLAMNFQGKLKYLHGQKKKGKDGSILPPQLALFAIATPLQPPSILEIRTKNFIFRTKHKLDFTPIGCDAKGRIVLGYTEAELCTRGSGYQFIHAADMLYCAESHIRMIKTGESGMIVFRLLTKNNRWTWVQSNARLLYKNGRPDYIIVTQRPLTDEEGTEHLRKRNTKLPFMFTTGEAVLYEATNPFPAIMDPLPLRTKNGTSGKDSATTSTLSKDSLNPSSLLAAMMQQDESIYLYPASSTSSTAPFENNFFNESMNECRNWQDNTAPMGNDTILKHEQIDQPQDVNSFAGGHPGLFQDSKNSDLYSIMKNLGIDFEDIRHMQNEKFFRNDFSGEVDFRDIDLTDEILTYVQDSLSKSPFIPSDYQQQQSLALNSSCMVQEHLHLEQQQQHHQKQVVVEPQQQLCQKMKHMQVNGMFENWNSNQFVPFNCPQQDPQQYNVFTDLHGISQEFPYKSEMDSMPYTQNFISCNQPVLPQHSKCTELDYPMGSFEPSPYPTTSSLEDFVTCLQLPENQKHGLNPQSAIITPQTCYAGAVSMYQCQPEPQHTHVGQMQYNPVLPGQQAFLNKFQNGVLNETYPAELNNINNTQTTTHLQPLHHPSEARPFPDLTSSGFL
Outline: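 Reporter assay in engineered HepG2 line HG2L7.5c1, whose plasmid carries twenty dioxin responsive elements upstream of firefly luciferase. Treatment lasted 24 h at 37C; ONE-Glo luminescence gauged induction.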

[3] = qHTS assay to identify small molecule that activate the aryl hydrocarbon receptor (AhR) signaling pathway - cell viability counter screen (AID 743086);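 further: HepG2 liver cells carrying the AhR DRE luciferase reporter; series mostly up to about 70 µM; nearly all actives have a fitted effect of over 45% in size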
Outline: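 HepG2-AhR-luc (HG2L7.5c1) cells, 4000/well, were preincubated 5 h at 37C, exposed to compound in qHTS format for 24 hr at 37C, then given CellTiter-Fluor for 30 min; viability was read as fluorescence in the reporter wells.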

[4] = molecular target: Peroxisome proliferator-activated receptor gamma (Homo sapiens) (UniProt P37231); test: qHTS assay to identify small molecule agonists of the peroxisome proliferator-activated receptor gamma (PPARg) signaling pathway (AID 743094; active means well fitted activation curve with a large enough effect in the signal ratio in the repeat runs, not every such curve was filed as active; the % refers to the signal ratio)
Chain of Peroxisome proliferator-activated receptor gamma (Homo sapiens) (P37231 whole entry, looked up): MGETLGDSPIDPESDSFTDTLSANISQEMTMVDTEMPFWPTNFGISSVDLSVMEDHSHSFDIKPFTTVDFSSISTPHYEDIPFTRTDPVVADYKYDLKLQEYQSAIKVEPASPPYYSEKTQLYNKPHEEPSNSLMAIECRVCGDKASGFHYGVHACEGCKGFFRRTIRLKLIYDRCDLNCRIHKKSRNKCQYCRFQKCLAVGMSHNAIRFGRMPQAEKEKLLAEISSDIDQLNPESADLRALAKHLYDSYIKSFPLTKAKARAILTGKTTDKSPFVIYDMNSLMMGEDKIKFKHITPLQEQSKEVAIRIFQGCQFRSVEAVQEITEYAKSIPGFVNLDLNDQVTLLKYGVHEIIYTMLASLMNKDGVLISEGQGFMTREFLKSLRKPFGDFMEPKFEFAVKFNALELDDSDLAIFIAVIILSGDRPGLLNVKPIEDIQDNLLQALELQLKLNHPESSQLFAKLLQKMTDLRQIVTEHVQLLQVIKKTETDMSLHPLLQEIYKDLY
Outline: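 HEK293H PPARg-bla cells, 5 h settle at 37C/5% CO2; compound (DMSO) 17 h, 37C; B/G FRET substrate 1 h RT; fluorescence intensity read-out. qHTS format.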

[5] = molecular target: Peroxisome proliferator-activated receptor gamma (Homo sapiens) (UniProt P37231); test: qHTS assay to identify small molecule antagonists of the peroxisome proliferator-activated receptor gamma (PPARg) signaling pathway (AID 743191; calls by dose curve; further: nearly all actives have a fitted effect of over 30% in size; further: potency means the concentration at half of the fitted maximal effect)
Outline: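 GeneBLAzer PPARg UAS-bla HEK293H cells carrying a UAS-driven beta-lactamase reporter were plated at 3000 cells/well, preincubated 5 h at 37C, then given compound for 17 h at 37C; LiveBLAzer B/G FRET substrate was read after 1 h at room temperature.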

[6] = qHTS assay to identify small molecule antagonists of the peroxisome proliferator-activated receptor gamma (PPARg) signaling pathway - cell viability counter screen (AID 743194); further: nearly all actives have a fitted effect of over 55% in size
Outline: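 PPARg-UAS-bla HEK293H cells were plated, rested 5 h at 37 C, then treated with compounds plus rosiglitazone (50 nM final) for 17 h at 37 C; viability was then read by CellTiter-Glo luminescence after 30 min at room temperature.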

[7] = qHTS assay for small molecule agonists of the antioxidant response element (ARE) signaling pathway (AID 743202; active means well fitted activation curve with a large enough effect in the signal ratio in the repeat runs, not every such curve was filed as active; the % refers to the signal ratio; further: potency means the concentration at half of the fitted maximal effect)
Outline: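 Steps: seed ARE-bla HepG2 cells (2,000/well); incubate 5 h at 37 C; add compounds by pin tool; incubate 16 h at 37 C; add FRET substrate; read fluorescence after 2 h at RT.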

[8] = qHTS assay for small molecule agonists of the antioxidant response element (ARE) signaling pathway - cell viability counter screen (AID 743203; calls by dose curve; further: nearly all actives have a fitted effect of over 55% in size)
Outline: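 Luminescence read-out (CellTiter-Glo, 30 min at room temperature) measured cell viability in the same wells as the ARE beta-lactamase reporter. HepG2 ARE-bla cells were treated with compounds for 16 hrs at 37C/5% CO2.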

[9] = qHTS assay for small molecule activators of the heat shock response signaling pathway - cell viability counter screen (AID 743209); further: nearly all actives have a fitted effect of over 50% in size
Outline: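 HSE-bla HeLa; 1500 cells/well; overnight 37 C, 5% CO2; compound 5 h 37 C; LiveBLAzer B/G substrate 2.5 h RT; CellTiter-Glo 30 min RT; luminescence.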

[10] = qHTS assay for small molecule activators of the heat shock response signaling pathway (AID 743210; active means well fitted activation curve with a large enough effect in the signal ratio in the repeat runs, with a control signal flat, not every such curve was filed as active; the % refers to the signal ratio;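 further: HeLa cells with beta-lactamase reporter driven by heat shock elements; series mostly up to about 63 µM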)
Outline: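 Activation of heat shock element-controlled beta-lactamase expression is measured in HeLa cells by LiveBLAzer FRET fluorescence, with compound exposure lasting 5 h at 37 C and substrate loading 2.5 h at room temperature.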

[11] = qHTS assay to identify small molecule agonists of the peroxisome proliferator-activated receptor delta (PPARd) signaling pathway - cell viability counter screen (AID 743211); further: nearly all actives have a fitted effect of over 55% in size
Outline: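 Multiplexed format: after the 2 h room-temperature LiveBLAzer B/G FRET step, CellTiter-Glo was added to the same wells. Luminescence after 30 min gave cell viability; compound exposure was 17 h at 37C.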

[12] = qHTS assay to identify small molecule antagonists of the peroxisome proliferator-activated receptor delta (PPARd) signaling pathway - cell viability counter screen (AID 743213); further: nearly all actives have a fitted effect of over 50% in size
Outline: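 In this counter screen, HEK293H cells carrying a UAS-beta-lactamase reporter are co-treated with test compounds and 300 nM L165041 (final) for 17 h at 37 C; cell viability is quantified by CellTiter-Glo luminescence.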

[13] = qHTS assay to identify small molecule antagonists of the farnesoid-X-receptor (FXR) signaling pathway - cell viability counter screen (AID 743221; active means well fitted cell-killing curve with a large enough effect in the repeat runs, not every such curve was filed as active; further: nearly all actives have a fitted effect of over 50% in size)
Outline: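 CellTiter-Glo, 30 min RT, luminescence; same wells as the LiveBLAzer FRET read. Cells: FXR-UAS-bla HEK 293T. Treatment: compound with chenodeoxycholic acid 50 uM final, 16 h at 37 C.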

[14] = molecular target: Vitamin D3 receptor (Homo sapiens) (UniProt P11473); test: qHTS assay to identify small molecule agonists of the vitamin D receptor (VDR) signaling pathway (AID 743222; calls by dose curve)
Chain of Vitamin D3 receptor (Homo sapiens) (P11473 whole entry, looked up): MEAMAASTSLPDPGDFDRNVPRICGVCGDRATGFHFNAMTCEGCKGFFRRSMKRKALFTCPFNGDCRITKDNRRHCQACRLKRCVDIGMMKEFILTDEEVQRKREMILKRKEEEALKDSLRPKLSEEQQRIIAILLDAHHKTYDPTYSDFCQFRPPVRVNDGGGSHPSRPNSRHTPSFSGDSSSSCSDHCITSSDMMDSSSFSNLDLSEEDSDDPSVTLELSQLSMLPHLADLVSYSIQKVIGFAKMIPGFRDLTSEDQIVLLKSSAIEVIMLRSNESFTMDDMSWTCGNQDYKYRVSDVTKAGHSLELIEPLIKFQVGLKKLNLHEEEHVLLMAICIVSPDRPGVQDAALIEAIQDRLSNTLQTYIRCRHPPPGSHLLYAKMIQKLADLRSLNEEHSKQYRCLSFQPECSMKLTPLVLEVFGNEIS
Outline: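 Beta-lactamase reporter readout (LiveBLAzer B/G FRET, 2 h RT) in VDR-bla cells after 16 h compound treatment at 37C, 5% CO2; cells pre-incubated 4 h before pin transfer of DMSO solutions.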

[15] = molecular target: Vitamin D3 receptor (Homo sapiens) (UniProt P11473); test: qHTS assay to identify small molecule antagonists of the vitamin D receptor (VDR) signaling pathway (AID 743223; active means well fitted inhibition curve with a large enough effect in the signal ratio in the repeat runs, not every such curve was filed as active; the % refers to the signal ratio)
Outline: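 After VDR-bla cells are plated and left 4 h at 37C, DMSO-dissolved compounds and 3 nM (final) calcitriol agonist are added. Incubation continues 16 h at 37C; FRET beta-lactamase substrate then develops 2 h at room temperature.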

[16] = molecular target: Peroxisome proliferator-activated receptor delta (Homo sapiens) (UniProt Q03181); test: qHTS assay to identify small molecule agonists of the peroxisome proliferator-activated receptor delta (PPARd) signaling pathway (AID 743212; calls by dose curve)
Chain of Peroxisome proliferator-activated receptor delta (Homo sapiens) (Q03181 whole entry, looked up): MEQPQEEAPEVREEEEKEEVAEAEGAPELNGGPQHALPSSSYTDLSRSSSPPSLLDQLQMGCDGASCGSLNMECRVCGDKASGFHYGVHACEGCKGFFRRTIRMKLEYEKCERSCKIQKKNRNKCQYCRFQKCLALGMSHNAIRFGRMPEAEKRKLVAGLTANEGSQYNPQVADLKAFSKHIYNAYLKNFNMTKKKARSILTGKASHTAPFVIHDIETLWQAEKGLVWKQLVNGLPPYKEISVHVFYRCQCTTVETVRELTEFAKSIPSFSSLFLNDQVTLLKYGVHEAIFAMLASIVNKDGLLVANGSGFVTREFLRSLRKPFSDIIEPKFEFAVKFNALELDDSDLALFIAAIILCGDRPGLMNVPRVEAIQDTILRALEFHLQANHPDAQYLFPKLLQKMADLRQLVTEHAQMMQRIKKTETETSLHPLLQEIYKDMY
Outline: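 Cells expressing a UAS-driven beta-lactamase reporter (PPARd-bla HEK293H) were given test compounds after a 5 h settle and kept at 37 C. Reporter activity was then measured as FRET fluorescence using LiveBLAzer B/G substrate.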

[17] = molecular target: Peroxisome proliferator-activated receptor delta (Homo sapiens) (UniProt Q03181); test: qHTS assay to identify small molecule antagonists of the peroxisome proliferator-activated receptor delta (PPARd) signaling pathway (AID 743215; active means well fitted inhibition curve with a large enough effect in the signal ratio in the repeat runs, not every such curve was filed as active; the % refers to the signal ratio;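 further: cells stimulated with agonist L165041 at 300 nM final during compound exposure; series mostly up to about 62 µM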)
Outline: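 HEK293H GeneBLAzer PPARd UAS-bla reporter cells; cpd + L165041 300 nM final, 17 h 37 C; LiveBLAzer B/G FRET substrate 2 h RT; fluorescence intensity read-out. Antagonist mode.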

[18] = qHTS assay to identify small molecule agonists of the farnesoid-X-receptor (FXR) signaling pathway - cell viability counter screen (AID 743218); further: nearly all actives have a fitted effect of over 45% in size
Outline: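 Luminescence from CellTiter-Glo, read after 30 min at RT, reports viability of GeneBLAzer FXR-UAS-bla HEK 293T cells treated 16 h with compounds in the wells used for the beta-lactamase reporter.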

[19] = molecular target: Bile acid receptor (Homo sapiens) (UniProt Q96RI1); test: qHTS assay to identify small molecule agonists of the farnesoid-X-receptor (FXR) signaling pathway (AID 743220; active means well fitted activation curve with a large enough effect in the signal ratio in the repeat runs, not every such curve was filed as active; the % refers to the signal ratio)
Chain of Bile acid receptor (Homo sapiens) (Q96RI1 whole entry, looked up): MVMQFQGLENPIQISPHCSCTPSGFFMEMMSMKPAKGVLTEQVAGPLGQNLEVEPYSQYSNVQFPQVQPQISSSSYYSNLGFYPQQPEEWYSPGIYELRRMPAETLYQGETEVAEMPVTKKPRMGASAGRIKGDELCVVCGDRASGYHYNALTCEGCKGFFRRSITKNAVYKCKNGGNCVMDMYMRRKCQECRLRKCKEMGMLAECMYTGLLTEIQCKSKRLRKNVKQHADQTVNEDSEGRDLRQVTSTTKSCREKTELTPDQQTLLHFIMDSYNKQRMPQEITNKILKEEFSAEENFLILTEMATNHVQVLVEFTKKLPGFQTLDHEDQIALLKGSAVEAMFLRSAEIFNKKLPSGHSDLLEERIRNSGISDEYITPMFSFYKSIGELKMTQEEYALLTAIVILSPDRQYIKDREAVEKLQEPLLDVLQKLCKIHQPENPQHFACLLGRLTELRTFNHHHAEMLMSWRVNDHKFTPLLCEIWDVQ
Outline: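 FXR-UAS-bla HEK 293T cells carrying a UAS-driven beta-lactamase reporter were plated for 5 h at 37C/5% CO2, then exposed to DMSO-dissolved Tox21 10K compounds for 16 h at 37C. A LiveBLAzer B/G FRET substrate was loaded for 2 h at room temperature before fluorescence reading.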

[20] = molecular target: Bile acid receptor (Homo sapiens) (UniProt Q96RI1); test: qHTS assay to identify small molecule antagonists of the farnesoid-X-receptor (FXR) signaling pathway (AID 743217; active means well fitted inhibition curve with a large enough effect in the signal ratio in the repeat runs, not every such curve was filed as active; the % refers to the signal ratio)
Outline: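 Read-out: beta-lactamase FRET fluorescence (LiveBLAzer B/G substrate, 2 h, room temperature) in GeneBLAzer FXR-UAS-bla HEK 293T cells. Compounds were co-dosed with 50 uM chenodeoxycholic acid (final) and incubated 16 h at 37 °C.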

Measured: Potency

CC(C)NCC(O)COc1ccc(CC(N)=O)cc1 (stereo not given)
not listed: [16] | [17] | [18] | [19] | [20]
inactive: all other assays above

Oc1ccc(Sc2ccc(O)cc2)cc1
active: [5] 16.2 µM | [7] 22.8 µM
not listed: [11] | [15] | [20]
inactive: all other assays above

CCOC(=O)CC(=O)c1cc(F)c(Cl)nc1Cl
not listed: [11] | [14] | [15]
inactive: all other assays above

CC(=O)O[C@H]1C[C@@H]2CC[C@@H]3[C@H](CC[C@@]4(C)[C@H]3C[C@H]([N+]3(C)CCCCC3)[C@@H]4OC(C)=O)[C@@]2(C)C[C@@H]1N1CCCCC1
not listed: [9] | [14] | [15]
inactive: all other assays above

CC(=O)OC/C=C/c1ccccc1
not listed: [17] | [18]
inactive: all other assays above

CC(C)CCCC(C)CCO (stereo not given)
not listed: [10] | [14] | [17]
inactive: all other assays above

O=C(C(=O)c1ccc(Br)cc1)c1ccc(Br)cc1
not listed: [14] | [17]
inactive: all other assays above

c1ccc(CNCc2ccccc2)cc1
not listed: [9] | [12] | [19] | [20]
inactive: all other assays above

COC(=O)C(C)=O
not listed: [14] | [19] | [20]
inactive: all other assays above

CC(C)(C)c1cc(CO)cc(C(C)(C)C)c1O
active: [7] 31.2 µM
not listed: [9] | [11] | [13] | [14] | [15] | [16] | [17] | [20]
inactive: all other assays above

Cn1c(N)nc2nc[nH]c2c1=O
not listed: [10] | [15]
inactive: all other assays above

O=C(O)/C=C/c1cnc[nH]1
not listed: [14] | [16] | [17] | [19] | [20]
inactive: all other assays above

O=c1[nH]cnc2ccccc12
not listed: [11] | [12] | [14] | [15] | [17]
inactive: all other assays above

CNS(=O)(=O)Cc1ccc2[nH]cc(CCN(C)C)c2c1
not listed: [11] | [12] | [15]
inactive: all other assays above

Cc1ccc(C(=O)C(C)CN2CCCCC2)cc1 (stereo not given)
active: [7] 23.7 µM
not listed: [11] | [14] | [16] | [17]
inactive: all other assays above

CCCCC(CC)(CO)CO
inactive: all assays above

— PubChem BioAssay (Tox21)
